# Screening data as filed in PubChem BioAssay.
# TDP1 inh: inhibitors of human tyrosyl-DNA phosphodiesterase TDP1; recombinant TDP1, AlphaScreen DNA substrate cleavage; Potency, µM (doses to about 130 µM), usual class: inhibitors; Q9NUW8; 350,000 compounds, 0.28% hits; note: nearly all actives have a fitted effect of over 40% in size
# Target sequence (Q9NUW8 whole entry, looked up): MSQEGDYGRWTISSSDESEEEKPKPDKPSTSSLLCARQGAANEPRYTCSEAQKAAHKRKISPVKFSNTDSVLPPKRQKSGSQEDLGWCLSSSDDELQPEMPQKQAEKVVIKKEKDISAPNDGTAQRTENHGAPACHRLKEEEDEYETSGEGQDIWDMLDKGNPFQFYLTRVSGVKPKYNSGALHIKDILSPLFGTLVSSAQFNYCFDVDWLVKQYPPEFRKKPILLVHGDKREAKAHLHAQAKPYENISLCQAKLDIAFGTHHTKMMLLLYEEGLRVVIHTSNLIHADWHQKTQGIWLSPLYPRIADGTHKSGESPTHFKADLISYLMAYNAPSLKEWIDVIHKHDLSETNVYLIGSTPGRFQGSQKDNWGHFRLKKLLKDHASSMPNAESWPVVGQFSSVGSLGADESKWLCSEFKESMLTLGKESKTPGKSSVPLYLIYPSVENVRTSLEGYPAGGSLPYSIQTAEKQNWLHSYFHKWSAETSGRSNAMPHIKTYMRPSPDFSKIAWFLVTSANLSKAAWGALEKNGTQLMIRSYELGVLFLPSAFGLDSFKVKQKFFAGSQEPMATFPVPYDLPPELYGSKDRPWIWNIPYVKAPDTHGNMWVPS
#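 AlphaScreen read-out: signal falls as enzyme removes the 3' tyrosine-FITC from a 5'-biotinylated DNA oligo (15 nM, 5 min, RT). Enzyme was E. coli-made recombinant Tdp1 at 1 nM, exposed to compound for 15 min beforehand; beads 10 ug/ml, 10 min.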
# DT40 TDP1 no CPT: qHTS for Inhibitors of human tyrosyl-DNA phosphodiesterase 1 (TDP1): qHTS in cells in absence of CPT. 420,000 compounds, 15% hits. DT40 Tdp1-/- hTDP1 cells, no CPT, ATP luminescence, 48 h. Potency, µM (doses to about 46.2 µM), usual class: inhibitors; note: nearly all actives have a fitted effect of over 55% in size
#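 Stably hTDP1-transfected Tdp1-null chicken DT40 cells were treated with library compounds minus camptothecin and grown for at least 48 hr at 37 °C, after which cellular ATP was quantified by luminescence.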
# RORgamma inh: ROR gamma (mouse) transcription inhibition; P51450; Drosophila S2 Gal4-RORgamma UAS-luciferase reporter, 20 h; Potency, µM (series often up to 53.6 µM), actives largely listed as inhibitors; 310,000 compounds, 5.4% hits; AID 2551; note: nearly all actives have a fitted effect of over 60% in size
#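 Stably transfected Drosophila Schneider cells are the test system, with ROR gamma fused to Gal4 and luciferase under UAS control; luminescence is read after 20 hr of 700 uM copper sulfate induction at ambient temperature.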
# TDP1 cell CPT: DT40-hTDP1 cell growth loss with CPT; chicken DT40 Tdp1-/-;hTDP1 cells + 20 nM CPT, ATP luminescence, 48 h; Potency, µM (doses to about 46.2 µM), hits mostly inhibitors; 420,000 compounds, 12% hits; note: nearly all actives have a fitted effect of over 55% in size
#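 Chicken DT40 Tdp1-/- cells complemented with human TDP1, 400 cells/well, exposed to compounds plus 20 nM camptothecin for at least 48 h at 37 C; viability read as ATP content by CellTiter-Glo luminescence.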
# VP16 counter: Gal4-VP16 reporter inhibition counter-screen | Drosophila S2 Gal4-VP16 UAS-luciferase, luminescence, 20 h | Potency, µM (top dose mostly 53.6 µM), actives largely listed as inhibitors | 310,000 compounds, 3.5% hits | AID 2546;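 note: Gal4-VP16 expression switched on by copper sulfate through the metallothionein promoter; nearly all actives have a fitted effect of over 50% in size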
# A number is an active result; – = inactive; ? = inconclusive; · = no result given; [ ] = dose if it differs, or a comment. Compounds with a hit are over-represented: about 19% of the library has one in this group of screens. Calls come from the whole dose curve; as a rule, active = well fitted curve in the direction sought with a large enough effect; inconclusive = small, poorly fitted or top-dose-only effect, or another doubt; inactive = no such curve, though single readings can be large; an effect the other way counts as inactive or inconclusive.
SMILES,TDP1 inh,DT40 TDP1 no CPT,RORgamma inh,TDP1 cell CPT,VP16 counter
CCc1ccc(N(CC)C(=O)c2cn(C)c(=O)c3ccccc23)cc1,·,–,–,–,–
C=C(C)CSc1nc2sc3c(c2c(=O)n1CCCC)CCCC3,–[2.28 µM],–,·,–,·
CC(C)Cn1c(N)c(C(=O)COC(=O)Cc2cccs2)c(=O)n(C)c1=O,–,23.1µM,?,18.4µM,?
CC1=C(C(=O)OC2CCCC2)C(c2c(F)cccc2Cl)CC(=O)N1 (stereo not drawn),–,14.6µM,·,?,·
CN(Cc1cccc2cnccc12)C(=O)CCc1nnc(CCc2ccccc2)o1,–,?,?,?,20µM
C=CCNC(=O)/C(=C\c1ccc([N+](=O)[O-])cc1)NC(C)=O,–,–,–,–,–
Cc1ccc2nc(N3CCC(C(=O)NC4CCCCC4)CC3)sc2c1,–,–,–,–,–
O=C(NCCC1CCCCN1S(=O)(=O)c1cccs1)C(=O)NCc1ccccc1 (stereo not drawn),·,21µM,·,15µM,·
C[C@@H](NC(=O)c1ncn2c1c(=O)[nH]c1ccc(Br)cc12)c1ccccc1,·,20.6µM,·,?,·
CCCC(=O)NC(Nc1ccccc1F)C(Cl)(Cl)Cl (stereo not drawn),–,·,–,·,–
COC(=O)c1c(N)sc2c1CCN(c1ncc(C(F)(F)F)cc1Cl)C2,–,?,1.6µM,?,?
CN(CC(=O)NCc1ccccc1Cl)CC(=O)Nc1cccc(F)c1,–,?,–,–,–
Cc1ccccc1C(=O)Nc1ccc(S(=O)(=O)N2CCC(c3nc4ccccc4s3)CC2)cc1,–,21µM,·,13µM,·
C[C@H]1CN([C@@H](C)CO)C(=O)c2cc(NC(=O)Cc3ccccc3)ccc2O[C@H]1CN(C)Cc1ccccc1,–,–,·,–,·
O=S(=O)(CS(=O)(=O)Oc1ccccc1)Oc1ccccc1,·,–,·,–,·
O=C(CCc1ccc(Oc2cc([N+](=O)[O-])cc([N+](=O)[O-])c2)cc1)N1CCCCC1,–,?,?,?,13µM
COc1ccc(Nc2c3c(nc4ccc(NC(=O)c5ccc(F)cc5)cc24)CCCC3)cc1OC,–,?,·,?,·
CC1CC(C(F)(F)F)n2ncnc2N1 (stereo not drawn),–,–,–,–,–
Cc1cc(C)nc(Nc2n[nH]c(COc3ccc4ccccc4c3)n2)n1,–,–,–,–,–
CC(=O)Nc1cc(-c2cccnc2)cn2c(-c3ccc(F)cc3)cnc12,·,23µM,·,?,·
Cc1ccc([N+](=O)[O-])c(OCC(=O)OCC(=O)c2ccccc2)c1,–,–,–,–,–
COc1ccc(N(CC(=O)NCc2ccc(Cl)cc2)S(=O)(=O)c2c(C)n[nH]c2C)cc1,–,–,–,–,–
NNc1nnc2c3cc(F)ccc3n(Cc3ccccc3)c2n1,–,18µM,–,?,–
CCOc1ccc(N2C(=O)Nc3ccccc3C2(O)C(=O)NCc2ccc(OC)cc2)cc1 (stereo not drawn),–,–,–,–,–
COc1ccc(S(=O)(=O)Nc2ccc(CC#N)cc2)cc1,–,–,–,–,–
SMILES,TDP1 inh,DT40 TDP1 no CPT,RORgamma inh,TDP1 cell CPT,VP16 counter
COc1ccc([C@@H]2[C@@H]3C(=O)N(C(C)(C)C)C(=O)[C@@H]3[C@]3(C)C(=O)N(c4ccc(C(F)(F)F)cc4)C(=O)N23)cc1,·,16µM,?,?,–
CCc1c(C2(O)CCCCC2)[nH]c2cc(C(F)(F)F)ccc12,·,13µM,–,?,?
Cc1ccc(NC(=O)CC2=NC(=O)C(CC(=O)Nc3ccccc3F)S2)cc1 (stereo not drawn),–,18.4µM,–,?,–
COc1ccccc1CNC(=O)C1CCN(S(=O)(=O)c2ccc3c(c2)C(C)(C)C(=O)N3C)CC1,·,?,–,?,–
O=C1CN(C(=O)CN2C(=O)NC(c3ccccc3)(c3ccccc3)C2=O)c2ccccc2N1,–,–,·,–,·
CCN(CC)c1ccc(/C=N/NC(=O)OC)c(O)c1,–,26µM,?,?,?
CCCC#Cc1cnc2c(c1)C(=O)N([C@H](C)CO)C[C@H](C)[C@@H](CN(C)C(=O)CCN1CCCCC1)O2,·,?,·,–,·
CCOC(=O)C(C)Oc1cccc2c(=O)n(CC(=O)NCc3ccco3)ccc12 (stereo not drawn),–,2.1µM,–,1.6µM,–
CCOc1ncccc1C(=O)OCC(=O)Nc1ncc(C(F)(F)F)cc1Cl,–,–,–[0.365 µM],–,·
Cc1nccn1CC(O)COc1ccc(Cl)cc1Cl (stereo not drawn),·,14.6µM,–,?,–
CCOc1ccc(NC(=O)c2cc3n(n2)C(C(F)(F)F)CC(c2ccco2)N3)cc1 (stereo not drawn),–,–,–,–,–
CC(=O)OC[C@H]1COc2ccc3ccccc3c2[C@H]1N(C)C(C)=O,–,?,–,–,–
Cc1cc(=O)n2c3ccccc3n(CC(O)CN3CCCCC3)c2c1C#N (stereo not drawn),–,?,–,?,–
C[C@H](CO)N1C[C@H](C)[C@@H](CN(C)C(=O)Nc2ccccc2)Oc2ccc(NC(=O)Nc3ccc(C(F)(F)F)cc3)cc2C1=O,–,?,·,?,·
CC(C)CNC(=S)NNC(=O)c1csc2c1CCC(C)C2 (stereo not drawn),–,21µM,?,?,?
CS(=O)(=O)c1ccc(NS(=O)(=O)c2ccc(Cl)c(C(=O)NC3=NCCS3)c2)cc1,–,–,·,–,·
CC1Oc2cc3oc4c(O)c5c(cc4c(=O)c3c(O)c2C1(C)C)C=CC(C)(C)O5 (stereo not drawn),·,20.6µM,·,?,·
CCOc1ccccc1CN(CCc1ccc2c(c1)OCO2)Cc1cc(OC)c(OC)cc1OC,·,4.1µM,·,6.5µM,·
COC(=O)c1ccc(NC(=O)CSc2ccc(-c3cccs3)nn2)cc1,–,–,·,–,·
COc1ccccc1CNC(=O)C1CCN(c2nn3c(=O)cc(C)nc3s2)CC1,–,–,·,–,·
CCCCNc1cc(NC2CCCCC2)c2c3c(onc13)-c1ccccc1C2=O,–,?,·,?,·
COc1ccc(NC(=O)C(NC(=O)c2ccc(C)cc2)c2ccccc2)cc1 (stereo not drawn),–,–,–,–,–
C=CCCC(=O)N1C[C@H]2CON(C)[C@H]2C[C@H]1c1ccc(N2CCCCC2)cc1,·,–,·,–,·
Cc1cccc(C2=NC(C(F)(F)F)(C(F)(F)F)c3c(n(-c4ccc(F)cc4)c(=O)[nH]c3=O)N2)c1,–,16.4µM,?,20.6µM,–
Cc1cc(Br)ccc1NC(=O)c1c(C)oc2ncnc(N3CCCCC3)c12,–,16µM,·,16µM,·
CCOC(=O)C1(Cc2ccccc2C(F)(F)F)CCN(Cc2ccc(COC)o2)CC1,·,8.2µM,–,9.2µM,–
O=C(c1ccc(-c2ccc([N+](=O)[O-])cc2)o1)N1CCCCC1,–,–,?,?,15.8µM
O=C(COc1ccccc1Cl)Nc1ccc(N2CCN(C(=O)c3ccccc3)CC2)cc1,–,15µM,?,18µM,–
COc1ccc(OCCCC(=O)N2CCN(S(=O)(=O)c3cccc(F)c3)CC2)cc1,–,?,·,?,·
O=C(CN1C(=O)C2CC=CCC2C1=O)Nc1nc2ccccc2s1 (stereo not drawn),–,–,?,–,–
